The record followed here is PubChem BioAssay AID686979 (National Center for Advancing Translational Sciences (NCATS), 2013).

SMILES strings stand for the structures. Hit rate of the full screen: of about 420,000 compounds, about 50,000 (12%) were called active. Not shown: some 26% with an inconclusive outcome. Many of the other results were omitted from the sample, so actives are more common in it than they were. Unmarked numbers belong to inactive results. Calls follow the shape of the dose curve; as a rule, active = well fitted inhibition curve with a large enough effect; inconclusive = small, poorly fitted or top-dose-only effect; inactive = flat fitted curve, though single readings scatter.
% is scaled to controls: 0 for no effect and ±100 for the full control effect; potency is read from the fitted curve at half-maximal effect.

The nature of this test: qHTS for Inhibitors of human tyrosyl-DNA phosphodiesterase 1 (TDP1): qHTS in cells in presence of CPT. Also: nearly all actives have a fitted effect of over 55% in size. The settings on record: chicken DT40 Tdp1-/-;hTDP1 cells + 20 nM CPT, ATP luminescence, 48 h; series mostly up to 46.2 µM; activity change, negative = growth inhibition: at the top concentration. In a few lines:
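Chicken DT40 Tdp1-/- cells stably complemented with human TDP1 were seeded at 400 cells/well in medium containing 20 nM camptothecin, exposed to pin-transferred compounds, and grown at 37 °C for at least 48 hr. Viability was read as ATP luminescence.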
On the technique in general: Quantitative high-throughput screening tests each substance at several concentrations.
As to `O=C(NCCSc1ncc(-c2ccccc2)[nH]1)c1ccco1`, the “activity change, negative = growth inhibition” value was -27.8%.
The same measure, in the same setting: to `Cc1cc(Cl)ccc1NC(=S)N1CCC(C(N)=O)(N2CCCCC2)CC1` belongs -16.5%.
`Cc1ccc(Oc2cc(NC(=O)CCCn3nc(C)c([N+](=O)[O-])c3C)cc([N+](=O)[O-])c2)cc1`: the Potency is 16.4 µM (active).
For the compound `CCc1ccc(Oc2coc3cc(OC(=O)c4cc5ccccc5oc4=O)ccc3c2=O)cc1`, the “activity change, negative = growth inhibition” value was -14.6%.
Still for that read-out and setting: next, `O=S1(=O)CC(N2CCN(CCO)CC2)CN1Cc1cn(Cc2ccc(Cl)cc2)nn1` (configuration not stated): -27%; `Cc1nc(S(=O)(=O)c2ccc(Br)cc2)nc2c1CCC2`: 21.9%; `O=c1ccc(S(=O)(=O)N2CCCC2)cn1Cc1nc(-c2ccccc2)no1`: -27.7%.
`O=C(Nc1ccc(-c2cscn2)cc1)C1CCCN(Cc2ccc(CO)o2)C1` (configuration not stated): the “activity change, negative = growth inhibition” value is -16.9%.
Still for that read-out and setting: to `C/C=C/C=C/C(=O)OCC(=O)Nc1ccc(Cl)cc1` belongs -3.8%; to `CC1CCCCN1Cc1c(O)ccc2c(=O)c(-c3cccc(Cl)c3)c(C(F)(F)F)oc12` (configuration not stated), -14.3%; to `CCCCNC(=O)N(O)C1N(/N=C/c2ccccc2O)C(=S)SC1(C)C` (configuration not stated), -27.3%.
Turning to `CN1CCN(S(=O)(=O)c2ccc(N3CCN(c4ccccc4O)CC3)c([N+](=O)[O-])c2)CC1`, the Potency is 23.1 µM (active).
As to `O=C1CCC[C@@H]2CC(N3CCCCC3)C[C@@H]3CCN1[C@H]23` (some centres not stated), the “activity change, negative = growth inhibition” value is 0.158%.
On the same count and under the same terms, next, `CCOC(=O)N1CCN(S(=O)(=O)c2ccc(Br)cc2)CC1`: 1.25%.
In the case of `COc1cccc(C(O)Cc2nc3ccccc3n2C)c1OC` (configuration not stated), the “activity change, negative = growth inhibition” value is 11.4%.
Regarding `CCC(C)NCCOCCOc1ccc(Br)cc1C` (configuration not stated), the Potency is 14.6 µM (active).
As for `CN(CC(=O)Nc1ccc(F)c(F)c1F)C(=O)C1CC(=O)N(C2CCCC2)C1` (configuration not stated), the “activity change, negative = growth inhibition” value is -10%.
For `Cc1ccc(CCNC(=O)c2ccc(CS(=O)(=O)Cc3cccc(C)c3)o2)cc1`, the Potency is 23.1 µM (active).
Regarding `Cc1nc2ccccc2c(=O)n1NC(=O)c1ccc(Cl)c([N+](=O)[O-])c1`, the “activity change, negative = growth inhibition” value is -1.58%.
As for `CCN1C(=O)C(=O)N(CC(=O)Nc2cc(C)ccc2C)C1=O`, the “activity change, negative = growth inhibition” value was -3.8%.
Take `Cc1cccc(C(=O)Nc2ccc(C(=O)/C=C/c3cccs3)cc2)c1`: the Potency is 16.4 µM (active).
As to `CCOC(=O)C[C@H]1c2ccc(C(F)(F)F)cc2S(=O)(=O)N1c1ccccc1`, the “activity change, negative = growth inhibition” value was -27.7%.
Still for that read-out and setting: next, `CN1C=CC=C/C1=C1\SC(=S)N(Cc2ccccc2)C1=O`: -9.03%.
As for `COc1cc(OC)cc(C(=O)NC2CCN(C(=O)N3c4ccccc4Sc4ccccc43)CC2)c1`, the Potency is 29.1 µM (active).
`COc1ccc(CCNCc2c(-c3ccccc3)n(C)c3ccccc23)cc1`: the Potency is 16.4 µM (active).
Regarding `CC1=C(C(=O)N(C)C)CC(CC(=O)NCCN2CCOCC2)C(=O)N1Cc1ccccc1` (configuration not stated), the “activity change, negative = growth inhibition” value was 1.27%.
Regarding `Cc1cccc(C)c1NC(=O)N1CC=C(n2c(=O)[nH]c3ccccc32)CC1`, the Potency was 14.6 µM (active).
As for `CN(Cc1ccco1)c1cc(-c2ccccc2C(F)(F)F)ncn1`, the “activity change, negative = growth inhibition” value is -12.8%.
With `Cc1ccsc1/C=N/NC(=O)Cc1cc(=O)[nH][nH]1`, the “activity change, negative = growth inhibition” value is -6.7%.
Still for that read-out and setting: next, `COc1ccc(C2C(C(C)=O)=C(O)C(=O)N2Cc2cccnc2)cc1` (configuration not stated): -2.63%; `O=C(NN1CCOCC1)c1cccc(F)c1`: 5.06%.
`Cc1ccc(NC(=O)/C(=C\c2ccccc2)NC(=O)c2ccco2)cc1`: the “activity change, negative = growth inhibition” value was 19.2%.
On the same count and under the same terms, to `O=C(COC(=O)COc1ccccc1F)Nc1cccc(S(=O)(=O)N2CCCCC2)c1` belongs -15.3%; to `CN(Cc1ccccc1)C(=O)CCC1CCN(C(=O)c2ccco2)CC1`, 4.83%.
The same measure, in the same setting: to `CC(NC(=O)c1cccc(S(=O)(=O)N2CCc3ccccc3C2)c1)c1ccco1` (configuration not stated) belongs 5.04%; to `CCCc1nc(-c2ccccc2O)n(-c2ccccc2)n1`, -27.4%.
Regarding `COCC1CCCN(Cc2nc(-c3ccc4c(c3)OCO4)no2)C1` (configuration not stated), the “activity change, negative = growth inhibition” value is 9.31%.
The same measure, in the same setting: next, `COc1ccc(S(=O)(=O)NCCCc2ccccc2)cc1`: -18.6%; `CCCn1c(N)c(N(CCOC)C(=O)C2CCCC2)c(=O)[nH]c1=O`: -2%.
Same read-out and setting: to `O=C(O)c1ccccc1-c1cccc2nncn12` belongs -17.6%.
Still for that read-out and setting: next, `Cc1ccccc1NC(=O)c1nn(-c2ccc(F)c(F)c2)ccc1=O`: -1.27%.
With `S=c1[nH]nc(-c2cccnc2)n1/N=C/C(Cl)=C\c1ccccc1`, the Potency is 20.6 µM (active).
Regarding `CC(=O)NC(CC(=O)Nc1nc(-c2ccccc2)c(C(C)=O)s1)c1ccccc1` (configuration not stated), the “activity change, negative = growth inhibition” value was -14.9%.
The same measure, in the same setting: next, `CC(C)CNc1ncnc2c1nnn2C`: -14.1%.
The same measure, in the same setting: next, `O=C(c1ccc(NS(=O)(=O)c2ccc3[nH]c(=O)[nH]c3c2)cc1)N1CCCCC1`: 5.76%.
Regarding `O=C(NC1=CC(=O)c2ccccc2C1=O)c1ccccc1`, the Potency was 0.651 µM (active).
Turning to `N#Cc1ccc(OCC(=O)NC(=O)NC2CCS(=O)(=O)C2)cc1` (configuration not stated), the “activity change, negative = growth inhibition” value is -2.01%.
Same read-out and setting: to `CCOc1ccc(CNCCSc2nnnn2C)cc1` belongs 4.21%.
On the same count and under the same terms, next, `Oc1ccc(/C=N/NC2=NCCCCC2)c(O)c1`: 1.13%.
`COc1ccc(C2c3c(C)nn(-c4ccccc4)c3NC(=O)N2c2ccccc2)cc1` (configuration not stated): the “activity change, negative = growth inhibition” value is -0.19%.
Consider `Fc1ccc(CN2CCc3nc(Nc4ccccc4)ncc3C2)cc1F`, for which the Potency was 11.6 µM (active).
`COC(=O)c1cc2nc(-c3ccccc3)cc(C(F)(F)F)n2n1`: the “activity change, negative = growth inhibition” value is 6.15%.
